# “And” between values parts separate entries of the source, which are not always exact repeats. Identical values can stand only once. Results filed as inconclusive are left out. A number with no mark means an inactive call. The source made the active and inactive calls. The call rests on the fitted dose curve; in most records, active means well fitted curve in the direction sought with a large enough effect; inconclusive means small, poorly fitted or top-dose-only effect, or another doubt; inactive means no such curve, though single readings can be large; an effect the other way counts as inactive or inconclusive.
# How the values were obtained:
# [1] = target: Cellular tumor antigen p53 (Homo sapiens) (UniProt P04637); experiment: Primary qHTS for small molecule compounds that upregulate eGFP-tagged delta133p53alpha (in N-terminal) cells. (AID 2060322); conditions: NCI-H358 eGFP-delta133p53alpha fluorescence, 24 h; activation: stronger effect = higher value; further: nearly all actives have a fitted effect of over 75% in size; further: potency means the concentration at half of the fitted maximal effect;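 on activation: series mostly up to about 56 µM; 0% = DMSO vehicle and 100% = reference activator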
# Chain of Cellular tumor antigen p53 (Homo sapiens) (P04637 whole entry, looked up): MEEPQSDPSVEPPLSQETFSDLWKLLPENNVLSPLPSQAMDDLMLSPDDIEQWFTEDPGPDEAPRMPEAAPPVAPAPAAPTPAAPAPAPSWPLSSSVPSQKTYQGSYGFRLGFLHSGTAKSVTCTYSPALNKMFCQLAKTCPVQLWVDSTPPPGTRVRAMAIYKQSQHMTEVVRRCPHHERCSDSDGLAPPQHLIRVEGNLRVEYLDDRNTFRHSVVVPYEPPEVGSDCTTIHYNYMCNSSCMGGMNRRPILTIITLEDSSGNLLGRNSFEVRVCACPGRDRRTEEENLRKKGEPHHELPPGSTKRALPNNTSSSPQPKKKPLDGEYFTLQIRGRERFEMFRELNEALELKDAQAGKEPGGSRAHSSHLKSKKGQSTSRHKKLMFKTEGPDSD
# Summary of the method: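 NCI-H358 cells pre-induced 24 h with 10 ng/ml doxycycline to express N-terminal eGFP-delta133p53alpha, then dosed 24 h at 37C without doxycycline; fixed, Hoechst-stained, GFP intensity by laser scanning cytometry, normalized to DMSO (0%) and 57.5 uM 5-azacytidine (100%).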
# [2] = target: Aldehyde dehydrogenase, mitochondrial (Homo sapiens) (UniProt P05091); experiment: qHTS for Inhibitors of the Aldehyde Dehydrogenase Family (ALDH2) Primary screen (AID 2061308);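 further: plate controls were vehicle for no effect and reference inhibitor for full effect; nearly all actives have a fitted effect of over 55% in size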
# [3] = target: Retinaldehyde dehydrogenase 3 (Homo sapiens) (UniProt P47895); experiment: qHTS for Inhibitors of the Aldehyde Dehydrogenase Family (ALDH1A3) Primary screen (AID 2061315);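 further: plate controls were DMSO vehicle for no effect and reference inhibitor for full effect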
# [4] = BET inhibitor-based combinations targeting novel dependencies in MECOM-rearranged (r) AML: SET-2 cell line (AID 2202231); conditions: SET-2 AML cells viability, CellTiter-Glo luminescence, 48 h; viability: stronger effect = lower value, concentration not given here; further: nearly all actives have a fitted effect of over 35% in size; further: potency means the concentration at half of the fitted maximal effect;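 on viability: plate controls were DMSO treated cells for no effect and wells without cells for full effect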
# Summary of the method: (§1)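 Each compound was tested at eleven concentrations on cells seeded at 500/well. After two days' incubation, ATP-based luminescence reported viability; responses relative to DMSO and blank wells yielded AUC and cell-line-centred Z-AUC.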
# [5] = BET inhibitor-based combinations targeting novel dependencies in MECOM-rearranged (r) AML: OCI-AML3 cell line (AID 2202232); conditions: Potency: OCI-AML3 viability; further: nearly all actives have a fitted effect of over 35% in size; further: potency means the concentration at half of the fitted maximal effect;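 on viability (% of control): series mostly up to about 46 µM; plate controls were DMSO vehicle wells for no effect and wells without cells for full effect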
# Summary of the method: as §1
# [6] = BET inhibitor-based combinations targeting novel dependencies in MECOM-rearranged (r) AML: MV-4-11 cell line (AID 2202233); further: nearly all actives have a fitted effect of over 45% in size; further: potency means the concentration at half of the fitted maximal effect;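 on viability, % of control: plate controls were DMSO for no effect and blank wells for full effect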
# Summary of the method: (§2)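 First, 500 cells per well were seeded; next, drugs were pinned as 11-point doses; then plates sat 48 hr in the incubator; finally CellTiter-Glo was added and luminescence read, with AUC and Z-AUC computed.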
# [7] = BET inhibitor-based combinations targeting novel dependencies in MECOM-rearranged (r) AML: HNT-34 cell line (AID 2202234); further: nearly all actives have a fitted effect of over 35% in size; further: potency means the concentration at half of the fitted maximal effect;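 on viability (% of control): plate controls were vehicle wells for no effect and cell-free wells for full effect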
# Summary of the method: as §2
# [8] = BET inhibitor-based combinations targeting novel dependencies in MECOM-rearranged (r) AML: UCSD-AML1 cell line (AID 2202235); further: nearly all actives have a fitted effect of over 40% in size; further: potency means the concentration at half of the fitted maximal effect;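 on viability (% of control): series mostly up to about 46 µM; plate controls were DMSO vehicle wells for no effect and blank wells for full effect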
# Summary of the method: as §2
# [9] = BET inhibitor-based combinations targeting novel dependencies in MECOM-rearranged (r) AML: AML-191 cell line (AID 2202236; further: nearly all actives have a fitted effect of over 35% in size; further: potency means the concentration at half of the fitted maximal effect;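 on viability (% of control): plate controls were vehicle wells for no effect and wells without cells for full effect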)
# Summary of the method: as §1
# [10] = BET inhibitor-based combinations targeting novel dependencies in MECOM-rearranged (r) AML: AML-194 cell line (AID 2202237; further: nearly all actives have a fitted effect of over 40% in size; further: potency means the concentration at half of the fitted maximal effect;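 on viability (% of control): plate controls were vehicle wells for no effect and wells without cells for full effect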)
# Summary of the method: as §1
Structure (SMILES),Potency [1],Potency [2],Potency [3],Potency [4],Potency [5],Potency [6],Potency [7],Potency [8],Potency [9],Potency [10],activation [1],viability [4],"activity change, negative = inhibition [2]","activity change, negative = inhibition [3]",viability (% of control) [5],"viability, % of control [6]",viability (% of control) [7],viability (% of control) [8],viability (% of control) [9],viability (% of control) [10]
CCNC(=O)C#Cc1ccc2c(C(=Nc3ccc(CN(C)C)cc3)c3ccccc3)c(O)[nH]c2c1,13.1 µM (active),inactive,inactive,12900 nM (active),144 nM (active),64.5 nM (active),91 nM (active),574 nM (active),204 nM (active),162 nM (active),,,,,,,,,,
CS(=O)(=O)c1ccc(Oc2cc(F)cc(C#N)c2)c2c1[C@H](O)C(F)(F)C2,,inactive,inactive,,inactive,inactive,inactive,inactive,inactive,inactive,-20.7%,103%,,,,,,,,
Nc1cc(C(F)(F)F)c(-c2cc(N3CCOCC3)nc(N3CCOCC3)n2)cn1,1.69 µM (active),inactive,inactive,4170 nM (active),1860 nM (active),2350 nM (active),1660 nM (active),1180 nM (active),2090 nM (active),1860 nM (active),,,,,,,,,,
c1cc(-c2cnn3cc(-c4ccc(N5CCNCC5)cc4)cnc23)c2cccnc2c1,15.1 µM (active),inactive,inactive,5250 nM (active),16600 nM (active),3320 nM (active),11800 nM (active),8330 nM (active),4680 nM (active),2950 nM (active),,,,,,,,,,
Cc1cc(Nc2cc(N3CCN(C)CC3)nc(/C=C/c3ccccc3)n2)n[nH]1,30.1 µM (active),inactive,inactive,13200 nM (active),8330 nM (active),132 nM (active),525 nM (active),2950 nM (active),2090 nM (active),1180 nM (active),,,,,,,,,,
CCCn1c(=O)c2[nH]c(-c3cnn(Cc4cccc(C(F)(F)F)c4)c3)nc2n(CC)c1=O,,inactive,inactive,,inactive,inactive,inactive,inactive,inactive,inactive,0.955%,114%,,,,,,,,
C=CCn1c(=O)c2cnc(Nc3ccc(N4CCN(C)CC4)cc3)nc2n1-c1cccc(C(C)(C)O)n1,21.7 µM (active) and 2.69 µM (active),inactive,inactive,1320 nM (active),1660 nM (active),742 nM (active),296 nM (active),833 nM (active),742 nM (active),742 nM (active),,,,,,,,,,
C=CC(=O)Nc1cccc(Oc2nc(Nc3ccc(N4CCN(C)CC4)cc3)ncc2Cl)c1,9.68 µM (active) and 13.5 µM (active),inactive,inactive,14800 nM (active),7420 nM (active),1860 nM (active),2350 nM (active),4170 nM (active),5900 nM (active),5250 nM (active),,,,,,,,,,
CCc1cc(C(N)=O)ccc1-n1nc(C(C)C)c2c(-n3cnc(-c4cnn(C)c4)c3)ccnc21,,inactive,inactive,2950 nM (active),1860 nM (active),662 nM (active),1320 nM (active),1860 nM (active),1660 nM (active),1480 nM (active),4.33%,,,,,,,,,
O=C1NC(=O)C(c2cnc3ccccn23)=C1c1cn2c3c(cc(F)cc13)CN(C(=O)N1CCCCC1)CC2,30.1 µM (active),inactive,inactive,41.7 nM (active),2950 nM (active),186 nM (active),66.1 nM (active),1660 nM (active),662 nM (active),3720 nM (active),,,,,,,,,,
CC(C)(C)C(=O)CN1C(=O)[C@H](NC(=O)Nc2cccc(C(=O)O)c2)CN(C2CCCCC2)c2ccccc21,,inactive,inactive,,inactive,inactive,inactive,inactive,inactive,inactive,-7.67%,110%,,,,,,,,
CN[C@@H](C)[C@H]1[C@H](O)C[C@@]2(C)[C@@H]3CC[C@H]4C(C)(C)[C@@H](NC)CC[C@@]45C[C@@]35CC[C@]12C,,,,,,,,,,,-17.2% and -1.67%,106%,0.631% [at 11.2 µM],0.124% [at 11.2 µM],106% [at 8.46 µM],115% [at 8.46 µM],103% [at 8.46 µM],111% [at 8.46 µM],95.8% [at 8.46 µM],117% [at 8.46 µM]
CNC(=O)c1ccccc1Nc1nc(Nc2ccc3c(c2OC)CCC[C@@H](N2CCN(CCO)CC2)C3)ncc1Cl,9.53 µM (active),inactive,inactive,18600 nM (active),inactive,inactive,inactive,inactive,inactive,inactive,,,,,,,,,,
CNc1nc(C)nc(N[C@H]2CCC[C@@H](C(=O)NCc3ccc(C#N)cc3C(F)(F)F)C2)n1,,inactive,inactive,,inactive,16600 nM (active),inactive,inactive,inactive,inactive,10%,108%,,,,,,,,

# Reference: PubChem BioAssay (NCATS)
